64 molecules from PubChem BioAssay AID2314 (National Center for Advancing Translational Sciences (NCATS), 2010) can be followed below.

Where “and” joins values, the source holds several entries; their conditions need not be identical. Equal entries are not always repeated. In all, about 300,000 compounds went through this assay and about 37,000 (12%) were called active. No stated cut-off is given here; in the data, active means max response mostly above about 13% (no sharp cut-off); inactive means mostly below about 14%. The full list was thinned out, with actives kept by preference.

A short description of the experiment: Cycloheximide Counterscreen for Small Molecule Inhibitors of Shiga Toxin. Further: read at 38.3 µM for the half of the compounds with a filed dose; 0% is about no effect. Particulars: cell reporter, cycloheximide protein synthesis inhibition counterscreen; active compounds read high. A general note: A counterscreen serves to expose hits that act by an unwanted route or on another target.
Consider `CCN(C(=O)CSc1ncn[nH]1)c1cccc2ccccc12`, for which the max response is 4.43% (inactive).

In the case of `Cc1cc(OCc2cc(C(=O)NCc3cc(C(C)C)no3)no2)cc(C)c1Cl`, the max response is 72.4% (active).

For the molecule `CCOC(=O)N1CCN(c2cc(C)c([N+](=O)[O-])cc2F)CC1`, the max response was 16.3% (inactive).

On to `CCC(C(=O)NC1CCCC1)N(C(=O)Cn1nnc(-c2ccc(C)o2)n1)c1ccc(OC)c(OC)c1` (centres undefined), for which the max response is -5.67% (inactive).

Turning to `CCc1cc(C(=O)OC)c(NC(=O)CC2Sc3ccc(C(F)(F)F)cc3NC2=O)s1` (centres undefined), the max response was 0.357% (inactive).

For `CCN(CC)S(=O)(=O)c1ccc(Cl)c(C(=O)NCCN2CCOCC2)c1`, the max response was -7.58% (inactive).

In the case of `CC(=O)Nc1ccc(S(=O)(=O)N2CCN(C(=O)c3ccccc3F)CC2)cc1`, the max response is 6.62% (inactive).

Consider `Cc1nc(Cl)c(C#N)c2c1CCCC2`, for which the max response was 4.78% (inactive).

On to `O=C(Nc1ccccc1)OCc1cc(-c2ccc(Cl)cc2)on1`, for which the max response is -2.77% (inactive).

For the molecule `Cn1c(CCN2CCCC2)nc2cc(NS(=O)(=O)c3ccccc3)ccc21`, the max response was 9.99% (inactive).

Consider `CCOc1ccc(N(C)Cc2cc(=O)oc3ccc(OC)cc23)cc1`, for which the max response was -1.56% (inactive).

In the case of `CCCCC(C(=O)OCC(=O)c1ccc(OC)cc1)N1C(=O)c2ccccc2C1=O` (centres undefined), the max response is 1.39% (inactive).

On to `CCc1ccc(-c2cc3c(=O)n(CC(=O)NCCCN4CCN(Cc5ccccc5)CC4)nc(C)n3n2)cc1`, for which the max response is -1.84% (inactive).

On to `Cc1ccc(OCC(=O)Nc2ccc(-c3nnc(-c4ccco4)o3)cc2)cc1`, for which the max response is 28.8% (active).

Consider `CCC(C)n1c(-c2cc(OC)c(OC)c(OC)c2)nc2nc3ccccc3nc21` (centres undefined), for which the max response is 5.57% (inactive).

As for `COC(=O)CNC(=O)c1ccccc1F`, the max response was -2.02% (inactive).

`CC(C)(C)c1ccc(C(=O)NCc2nnc(SCC(=O)N3CCCc4ccccc43)n2-c2ccccc2)cc1`: the max response was -1.48% (inactive).

For `COC(=O)c1c(NC(=O)c2ccccc2F)sc2c1C(C(=O)OC)CC2` (centres undefined), the max response was 7.34% (inactive).

As to `O=C(CN1C(=O)/C(=C/c2ccccc2F)Sc2ccccc21)NCc1cccnc1`, the max response was 8.85% (inactive).

Consider `COc1cc(CC(=O)N2CCC(n3nccc3NC(=O)C3CC3)CC2)cc(OC)c1OC`, for which the max response is -1.39% (inactive).

In the case of `C/C(=N\NC(=S)NCc1ccccc1)C1CCCCC1`, the max response is -2.61% (inactive).

As to `Brc1ccc(-c2nnc(-c3ccccc3)o2)o1`, the max response was 30.6% (active).

Take `COc1ccc(Cl)cc1C(=O)NNC(=S)NC(=O)/C=C/c1ccco1`: the max response was 0.62% (inactive).

Regarding `COc1ccc(CCOC(=O)CNC(=O)c2ccc(Cl)cc2Cl)cc1`, the max response is 7.31% (inactive).

For `CC(C)N(Cc1nc(-c2ccc3c(c2)OCO3)no1)CC1CCC(=O)N1` (centres undefined), the max response was 1.08% (inactive).

In the case of `COc1ccc(N=Cc2c(O)[nH]c3ccccc23)cc1OC`, the max response is 43.7% (active).

With `S=C(NCc1ccc2c(c1)OCO2)NCc1ccco1`, the max response was 28.4% (active).

For the molecule `CC1CC(C)CN(CC(=O)N2c3ccccc3CCc3ccccc32)C1` (centres undefined), the max response is -3.85% (inactive).

For `COc1cc(OC)c2ccc(=O)oc2c1C(CCN1CCN(c2ccccc2)CC1)c1ccc2c(c1)OCO2` (centres undefined), the max response is 1.12% (inactive) and 1.78% (inactive).

On to `CCOC(=O)N1CCN(Cc2nnc(-c3ccccc3Cl)o2)CC1`, for which the max response was -1.64% (inactive).

Turning to `COC(=O)C1(C)CC1(c1ccccc1)c1ccccc1` (centres undefined), the max response is -2.76% (inactive).

Take `CS(=O)(=O)Nc1cccc(C2=NN(C(=O)c3cccc(F)c3)C(c3cccs3)C2)c1` (centres undefined): the max response was -2.01% (inactive).

Consider `COc1ccc(CN2CCN(Cc3cn(C)nc3-c3ccccc3)CC2CCO)c(C)c1C` (centres undefined), for which the max response is 7.91% (inactive).

For `Cc1nc(SCC(=O)Nc2cc(C)on2)c2c(C)c(C)sc2n1`, the max response was -2.36% (inactive).

For `O=C(C(Cc1ccccc1)n1cccc1)N1CCN(C2CCCCC2)CC1` (centres undefined), the max response was -4.26% (inactive).

As to `CCC1C(=O)NCCN1C(=O)c1ccc2nc(Cc3ccc(OC)cc3)oc2c1` (centres undefined), the max response was 16.3% (inactive).

`COc1ccc(OCc2cc(C(=O)N3CCCC3)no2)c2ccccc12`: the max response is 65.1% (active).

For `Cc1[nH][nH]c(=O)c1C(c1ccc2c(c1)OCO2)c1c(C)[nH][nH]c1=O`, the max response is -0.172% (inactive).

`O=C(NC(=S)Nc1cc(C(F)(F)F)ccc1N1CCOCC1)c1ccc(-c2cccc(Cl)c2)o1`: the max response was 12.2% (inactive).

Turning to `CC(=O)Nc1cccc(OCC(=O)/C=C2\N(C)c3ccccc3C2(C)C)c1`, the max response is 17% (inactive).

As to `CCOC(=O)c1cc(C)nc(S(C)(=O)=O)c1C#N`, the max response is 24.3% (active).

In the case of `COc1ccc(NC(=O)N2CCCC(c3nc(-c4ccc(F)cc4)no3)C2)cc1` (centres undefined), the max response was 27.8% (active).

As to `CCCC(C(=O)NCc1ccco1)N(C(=O)CNS(=O)(=O)c1ccccc1)C1CCCC1` (centres undefined), the max response was 2.82% (inactive).

Consider `COc1ccc(-c2nn(CCC#N)cc2C(=O)Nc2ccc(C(C)=O)cc2)cc1`, for which the max response is 18.3% (active).

Take `C=CCOc1cccc(CNCc2cccnc2)c1`: the max response is 1.07% (inactive).

For the molecule `COc1cccc(N(CC(=O)Nc2cccc(F)c2)S(C)(=O)=O)c1`, the max response is -5.13% (inactive).

In the case of `O=C(Nc1cccc(-c2cscn2)c1)C1CCN(Cc2ccsc2)CC1`, the max response was -0.646% (inactive).

For `CCC(=O)Nc1nnc(S(=O)(=O)N(CC(C)C)c2ccccc2)s1`, the max response is 10.1% (inactive).

In the case of `COc1ccc(C/C(C)=N/NC(=O)c2cc(C)oc2C)cc1`, the max response is 26.5% (active).

`Nc1ccc(Oc2ccc(Cl)cc2)cc1`: the max response is 10.9% (inactive).

Take `CCOC(=O)C1(Cc2ccccc2C)CCCN(S(C)(=O)=O)C1` (centres undefined): the max response was 2.45% (inactive).

For `Cc1ccnc(NC(=O)CCC(=O)N(CC(=O)NCCc2ccccc2)Cc2cccs2)c1`, the max response was -8.74% (inactive).

As for `Cc1nonc1C(=O)N/N=C/c1ccc(O)cc1`, the max response is 37.3% (active).

On to `COc1ccc(CCNC(=O)CCCCCNC(=O)N2CCn3c2nc2ccccc23)cc1OC`, for which the max response was -1.5% (inactive).

On to `COC(=O)c1cccc(N(C(=O)CNC(=O)c2cccs2)C(C(=O)NCC2CCCO2)c2ccc(OC)c(OC)c2)c1` (centres undefined), for which the max response is -3.34% (inactive).

Consider `Cc1c(CN2CCC(CO)(CCOc3ccccc3)CC2)[nH]c2ccc(Cl)cc12`, for which the max response was -1.37% (inactive).

As to `Cc1ccc(NC(=S)NCCc2ccc(Cl)cc2)c(C)c1`, the max response is 13.7% (active).

As for `OC(c1ccc(Cl)cc1)C(CN1CCOCC1)c1ccccc1` (centres undefined), the max response is -2.76% (inactive).

As to `CC1(c2cccc([N+](=O)[O-])c2)CC(C)(C)N(C(=O)c2ccccc2)c2ccccc21` (centres undefined), the max response is 4.81% (inactive).

As for `O=C(N/N=C/c1c[nH]c2ccccc12)c1cc2ccccc2o1`, the max response is 22.4% (active).

Take `Cc1c(C=O)c2ccccn2c1C(=O)c1ccncc1`: the max response is -6.15% (inactive).

On to `C=CCN1C(=O)C2(OCCCO2)c2cccc(Cl)c21`, for which the max response is 1.84% (inactive).

For the molecule `c1ccc2sc(NN=C3CCCC3)nc2c1`, the max response is 38.7% (active).

For `Cc1cccc(-c2nc3ccc(C(=O)NCCN4CCN(C)CC4)cc3nc2-c2cccc(C)c2)c1`, the max response is -13.3% (inactive).
